Of roughly 7,900 targets only a part is listed; those with a hit were picked by preference. About 0.6% of all pairs of compound and target were hits.
Columns and labels:
Assay in all cases: log2 fold change, soluble protein after heating vs DMSO (PISA); higher = thermal stabilisation; K562 cells, 10 uM, 30 min; active = over 0.2 and 3.5 SD of the protein, either way, in both replicates (recomputed)
[1] = compound: CC1=C(C=C(C=C1)NC(=O)C2=CC(=CC=C2)C(C)(C)C#N)NC3=CC4=C(C=C3)N=CN(C4=O)C
How it was run: (§1)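 K562 cells at 2×10^6 cells/mL were treated with 10 μM compound for 30 min. Aliquots were heated for 3 min across 48°C-58°C, pooled, and extracted in PBS with 0.5% NP-40 at 4°C; soluble protein was the supernatant after 21,000xg for 90 min. Soluble protein was quantified by TMTpro 16plex LC-MS/MS with channel sums equalised, and reported as log2 fold change in thermal stability against DMSO controls, with values from duplicates.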

[2] = compound: CC1=C(C=C(C=C1)NC(=O)C2=CC(=CC=C2)N(C)C)NC(=O)C3=CC=C(C=C3)O
How it was run: as §1

[3] = compound: CC1=CC=C(C=C1)SC2=C3C=C(SC3=CN=C2)C(=O)N
How it was run: as §1

[4] = compound: CC1=NC(=CC=C1)C2=C(N=C(N2)C(C)(C)C)C3=CC4=NC=CN=C4C=C3
How it was run: as §1

Nexturastat A = compound: CCCCN(Cc1ccc(C(=O)NO)cc1)C(=O)Nc1ccccc1 [Nexturastat A]
How it was run: as §1

vemurafenib = compound: CCCS(=O)(=O)Nc1ccc(F)c(C(=O)c2c[nH]c3ncc(-c4ccc(Cl)cc4)cc23)c1F [vemurafenib]
How it was run: as §1

[5] = compound: CCCS(=O)(=O)Nc1ccc(F)c(C(=O)c2c[nH]c3ncc(Cl)cc23)c1F
How it was run: as §1

[6] = compound: CCCc1cc(C)[nH]c(=O)c1CNC(=O)c1cc(-c2ccnc(N3CCN(C)CC3)c2)cc2c1cnn2C(C)C
How it was run: as §1

givinostat = compound: CCN(CC)Cc1ccc2cc(COC(=O)Nc3ccc(C(=O)NO)cc3)ccc2c1 [givinostat]
How it was run: as §1

barasertib = compound: CCN(CCCOc1ccc2c(Nc3cc(CC(=O)Nc4cccc(F)c4)[nH]n3)ncnc2c1)CCOP(=O)(O)O [barasertib]
How it was run: as §1

Measured: log2 fold change

LARP4B (UniProt Q92615)
inactive: [1] 0.055 | [2] 0.032 | [3] 0.016 | [4] 0.001 | Nexturastat A 0.127 | vemurafenib 0.016 | [5] 0.022 | [6] 0.05 | givinostat 0.061 | barasertib -0.025

MAGEA9 (UniProt P43362)
Sequence of UniProt P43362 (P43362 whole entry, looked up): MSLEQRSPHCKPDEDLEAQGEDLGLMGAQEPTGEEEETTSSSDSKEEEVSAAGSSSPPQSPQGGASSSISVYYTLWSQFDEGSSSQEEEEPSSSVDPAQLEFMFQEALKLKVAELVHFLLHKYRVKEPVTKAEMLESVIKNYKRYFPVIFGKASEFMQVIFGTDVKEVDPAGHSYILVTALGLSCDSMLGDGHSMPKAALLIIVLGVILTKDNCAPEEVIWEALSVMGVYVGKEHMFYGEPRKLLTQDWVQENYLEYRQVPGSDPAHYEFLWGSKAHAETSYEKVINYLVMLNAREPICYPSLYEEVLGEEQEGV
inactive: [1] -0.033 | [2] 0.05 | [3] -0.005 | [4] -0.087 | Nexturastat A 0.005 | vemurafenib -0.031 | [5] 0.072 | [6] 0.054 | givinostat 0.066 | barasertib 0.036

LMNA (UniProt P02545)
inactive: [1] -0.023 | [2] 0.095 | [3] -0.026 | [4] -0.002 | Nexturastat A -0.022 | vemurafenib 0.088 | [5] 0.014 | [6] -0.027 | givinostat 0.014 | barasertib -0.004

MAP2K2 (UniProt P36507)
Sequence of UniProt P36507 (P36507 whole entry, looked up): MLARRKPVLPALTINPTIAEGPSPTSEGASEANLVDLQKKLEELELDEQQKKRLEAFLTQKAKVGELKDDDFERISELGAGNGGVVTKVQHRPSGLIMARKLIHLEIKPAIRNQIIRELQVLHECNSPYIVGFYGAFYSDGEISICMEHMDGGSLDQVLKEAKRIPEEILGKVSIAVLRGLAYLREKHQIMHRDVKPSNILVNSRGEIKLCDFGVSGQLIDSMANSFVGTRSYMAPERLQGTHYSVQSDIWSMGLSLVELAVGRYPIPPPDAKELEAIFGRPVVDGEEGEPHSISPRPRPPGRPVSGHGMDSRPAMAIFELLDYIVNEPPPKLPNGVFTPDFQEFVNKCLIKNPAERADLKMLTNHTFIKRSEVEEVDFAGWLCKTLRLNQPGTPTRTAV
inactive: [1] -0.018 | [2] 0.013 | [3] 0.009 | [4] 0.028 | Nexturastat A -0.001 | vemurafenib -0.008 | [5] -0.002 | [6] 0.17 | givinostat 0.014 | barasertib 0.011

KEAP1 (UniProt Q14145)
inactive: [1] -0.024 | [2] 0.032 | [3] 0.005 | [4] -0.009 | Nexturastat A 0.038 | vemurafenib 0.054 | [5] 0.101 | [6] 0.004 | givinostat 0.034 | barasertib 0.082

IRF2BPL (UniProt Q9H1B7)
inactive: [1] 0.013 | [2] -0.006 | [3] 0.015 | [4] 0.068 | Nexturastat A 0.038 | vemurafenib 0.014 | [5] 0.049 | [6] 0.008 | givinostat 0.05 | barasertib -0.044

KDM1A isoform 2 (UniProt O60341)
inactive: [1] -0.029 | [2] 0.058 | [3] 0.01 | [4] 0.002 | Nexturastat A 0.023 | vemurafenib -0.02 | [5] 0.033 | [6] 0.046 | givinostat 0.101 | barasertib 0.013

KLHDC4 (UniProt Q8TBB5)
inactive: [1] -0.027 | [2] -0.003 | [3] -0.007 | [4] -0.092 | Nexturastat A 0.18 | vemurafenib 0.096 | [5] 0.076 | [6] -0.223 | givinostat -0.011 | barasertib 0.028

LPCAT3 (UniProt Q6P1A2)
active: [1] 0.289
inactive: [2] -0.029 | [3] 0.052 | [4] 0.033 | Nexturastat A -0.226 | vemurafenib -0.019 | [5] 0.036 | [6] 0.089 | givinostat 0.031 | barasertib -0.005

MAPK12 (UniProt P53778)
inactive: [1] -0.043 | [2] 0.017 | [3] -0.022 | [4] 0.09 | Nexturastat A -0.112 | vemurafenib 0.019 | [5] 0.104 | [6] 0.016 | givinostat -0.058 | barasertib -0.031

METTL18 (UniProt O95568)
inactive: [1] -0.026 | [2] 0.018 | [3] -0.032 | [4] 0.028 | Nexturastat A -0.164 | vemurafenib 0.014 | [5] 0.05 | [6] -0.042 | givinostat -0.245 | barasertib 0.012

ILRUN (UniProt Q9H6K1)
Sequence of UniProt Q9H6K1 (Q9H6K1 whole entry, looked up): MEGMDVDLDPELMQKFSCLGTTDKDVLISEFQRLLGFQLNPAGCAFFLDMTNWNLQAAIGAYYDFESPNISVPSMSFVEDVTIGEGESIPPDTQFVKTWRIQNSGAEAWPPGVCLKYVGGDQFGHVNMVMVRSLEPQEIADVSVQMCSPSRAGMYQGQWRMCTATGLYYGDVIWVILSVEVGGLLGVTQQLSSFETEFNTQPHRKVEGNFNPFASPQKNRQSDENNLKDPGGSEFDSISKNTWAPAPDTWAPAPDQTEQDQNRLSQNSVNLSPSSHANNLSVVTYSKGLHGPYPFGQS
inactive: [1] 0.06 | [2] -0.02 | [3] 0.088 | [4] 0.005 | Nexturastat A 0.072 | vemurafenib 0.059 | [5] 0.135 | [6] -0.026 | givinostat -0.051 | barasertib -0.044

ILF2 (UniProt Q12905)
inactive: [1] 0.036 | [2] -0.032 | [3] -0.031 | [4] -0.041 | Nexturastat A 0.084 | vemurafenib 0.028 | [5] -0.042 | [6] 0.032 | givinostat -0.02 | barasertib -0.119

KPNA6 (UniProt O60684)
inactive: [1] -0.06 | [2] -0.02 | [3] -0.014 | [4] -0.063 | Nexturastat A 0.156 | vemurafenib -0.09 | [5] 0.078 | [6] 0.068 | givinostat 0.018 | barasertib 0.047

MAP3K7 (UniProt O43318)
inactive: [1] -0.008 | [2] -0.039 | [3] 0.041 | [4] 0.019 | Nexturastat A 0.027 | vemurafenib 0.042 | [5] 0.074 | [6] 0.008 | givinostat 0.093 | barasertib 0.079

MFN1 (UniProt Q8IWA4)
inactive: [1] -0.007 | [2] 0.035 | [3] 0.039 | [4] -0.04 | Nexturastat A -0.032 | vemurafenib -0.061 | [5] -0.021 | [6] -0.19 | givinostat 0.053 | barasertib 0.016

IGFBP4 (UniProt P22692)
Sequence of UniProt P22692 (P22692 whole entry, looked up): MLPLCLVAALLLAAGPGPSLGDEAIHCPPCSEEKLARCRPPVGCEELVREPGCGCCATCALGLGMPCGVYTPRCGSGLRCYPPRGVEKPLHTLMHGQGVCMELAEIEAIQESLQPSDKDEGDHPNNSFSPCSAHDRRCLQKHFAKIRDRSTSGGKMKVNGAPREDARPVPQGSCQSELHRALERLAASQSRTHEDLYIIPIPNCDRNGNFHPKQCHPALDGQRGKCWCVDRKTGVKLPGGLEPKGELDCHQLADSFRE
inactive: [1] 0.044 | [2] 0.207 | [3] 0.026 | [4] 0.003 | Nexturastat A 0.019 | vemurafenib 0.084 | [5] -0.08 | [6] -0.193 | givinostat -0.007 | barasertib 0.013

MAPKAPK3 (UniProt Q16644)
Sequence of UniProt Q16644 (Q16644 whole entry, looked up): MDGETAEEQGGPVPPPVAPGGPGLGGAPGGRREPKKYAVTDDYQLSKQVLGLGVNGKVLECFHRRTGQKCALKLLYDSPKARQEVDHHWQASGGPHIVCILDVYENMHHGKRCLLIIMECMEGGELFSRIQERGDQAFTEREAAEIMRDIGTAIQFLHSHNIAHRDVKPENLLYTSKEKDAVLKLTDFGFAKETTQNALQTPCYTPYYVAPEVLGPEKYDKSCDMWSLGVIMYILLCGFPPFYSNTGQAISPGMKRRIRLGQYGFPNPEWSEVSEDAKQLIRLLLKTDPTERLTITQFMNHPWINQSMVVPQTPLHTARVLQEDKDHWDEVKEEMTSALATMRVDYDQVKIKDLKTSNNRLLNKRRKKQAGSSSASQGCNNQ
inactive: [1] 0.24 | [2] 0.097 | [3] -0.025 | [4] 0.069 | Nexturastat A -0.134 | vemurafenib 0.033 | [5] 0.063 | [6] -0.012 | givinostat 0.015 | barasertib 0.039

ITIH4 (UniProt Q14624)
inactive: [1] -0.14 | [2] 0.166 | [3] 0.135 | [4] 0.214 | Nexturastat A 0.014 | vemurafenib 0.224 | [5] 0.012 | [6] -0.211 | givinostat -0.005 | barasertib 0.014

MIEN1 (UniProt Q9BRT3)
inactive: [1] -0.011 | [2] -0.029 | [3] 0.036 | [4] -0.054 | Nexturastat A -0.002 | vemurafenib 0.081 | [5] 0.073 | [6] 0.016 | givinostat 0 | barasertib 0.132

LBR (UniProt Q14739)
inactive: [1] 0.045 | [2] -0.035 | [3] -0.002 | [4] 0.045 | Nexturastat A -0.108 | vemurafenib 0.063 | [5] 0.05 | [6] -0.009 | givinostat 0.125 | barasertib 0.024

KLC2 (UniProt Q9H0B6)
inactive: [1] 0.025 | [2] -0.055 | [3] 0.021 | [4] 0.015 | Nexturastat A 0.001 | vemurafenib 0.012 | [5] 0.096 | [6] 0.001 | givinostat 0.044 | barasertib 0.006

ILKAP (UniProt Q9H0C8)
inactive: [1] -0.026 | [2] -0.117 | [3] 0.072 | [4] 0.168 | Nexturastat A 0 | vemurafenib 0.08 | [5] 0.082 | [6] 0.063 | givinostat 0.071 | barasertib 0.07

LMBRD2 (UniProt Q68DH5)
inactive: [1] -0.038 | [2] 0.016 | [3] 0.043 | [4] 0 | Nexturastat A 0.019 | vemurafenib -0.052 | [5] -0.03 | [6] 0.038 | givinostat 0.043 | barasertib 0.011

KIAA1324L (UniProt A8MWY0)
Sequence of UniProt A8MWY0 (A8MWY0 whole entry, looked up): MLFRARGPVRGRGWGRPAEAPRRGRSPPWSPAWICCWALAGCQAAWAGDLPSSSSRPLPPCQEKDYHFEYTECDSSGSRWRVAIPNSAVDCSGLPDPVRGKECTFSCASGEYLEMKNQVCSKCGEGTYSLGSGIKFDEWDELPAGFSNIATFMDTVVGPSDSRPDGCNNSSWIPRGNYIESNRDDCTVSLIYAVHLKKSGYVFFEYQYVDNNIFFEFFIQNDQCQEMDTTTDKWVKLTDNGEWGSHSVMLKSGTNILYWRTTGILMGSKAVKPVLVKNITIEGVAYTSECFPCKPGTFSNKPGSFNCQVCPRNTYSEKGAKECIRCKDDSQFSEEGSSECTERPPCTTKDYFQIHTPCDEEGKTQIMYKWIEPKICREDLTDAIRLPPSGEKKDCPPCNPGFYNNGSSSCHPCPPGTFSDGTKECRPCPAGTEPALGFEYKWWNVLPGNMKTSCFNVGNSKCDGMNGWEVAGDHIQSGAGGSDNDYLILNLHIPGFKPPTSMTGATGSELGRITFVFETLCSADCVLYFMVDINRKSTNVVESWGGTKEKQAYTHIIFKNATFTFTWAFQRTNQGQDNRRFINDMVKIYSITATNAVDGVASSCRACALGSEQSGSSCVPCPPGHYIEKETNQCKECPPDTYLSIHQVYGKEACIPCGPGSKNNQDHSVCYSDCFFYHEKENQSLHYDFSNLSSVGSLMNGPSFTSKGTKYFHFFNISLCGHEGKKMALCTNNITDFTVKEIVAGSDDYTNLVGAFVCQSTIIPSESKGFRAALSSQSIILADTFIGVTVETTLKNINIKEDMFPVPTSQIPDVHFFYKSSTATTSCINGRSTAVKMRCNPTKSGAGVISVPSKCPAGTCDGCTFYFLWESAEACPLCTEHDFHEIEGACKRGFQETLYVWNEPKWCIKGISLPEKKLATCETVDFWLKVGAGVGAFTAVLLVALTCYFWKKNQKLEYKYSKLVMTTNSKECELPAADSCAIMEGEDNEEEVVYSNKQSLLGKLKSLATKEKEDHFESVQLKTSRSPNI
inactive: [1] -0.065 | [2] -0.022 | [3] 0.028 | [4] 0.002 | Nexturastat A 0.045 | vemurafenib 0.002 | [5] -0.048 | [6] 0.05 | givinostat 0.032 | barasertib 0.002

MIF (UniProt P14174)
Sequence of UniProt P14174 (P14174 whole entry, looked up): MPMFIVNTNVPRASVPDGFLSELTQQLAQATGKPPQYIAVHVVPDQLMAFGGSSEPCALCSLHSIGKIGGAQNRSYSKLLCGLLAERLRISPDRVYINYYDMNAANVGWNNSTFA
inactive: [1] 0.056 | [2] -0.014 | [3] 0.056 | [4] 0.098 | Nexturastat A -0.29 | vemurafenib -0.009 | [5] -0.047 | [6] -0.076 | givinostat -0.113 | barasertib -0.009

KDM3B (UniProt Q7LBC6)
Sequence of UniProt Q7LBC6 (Q7LBC6 whole entry, looked up): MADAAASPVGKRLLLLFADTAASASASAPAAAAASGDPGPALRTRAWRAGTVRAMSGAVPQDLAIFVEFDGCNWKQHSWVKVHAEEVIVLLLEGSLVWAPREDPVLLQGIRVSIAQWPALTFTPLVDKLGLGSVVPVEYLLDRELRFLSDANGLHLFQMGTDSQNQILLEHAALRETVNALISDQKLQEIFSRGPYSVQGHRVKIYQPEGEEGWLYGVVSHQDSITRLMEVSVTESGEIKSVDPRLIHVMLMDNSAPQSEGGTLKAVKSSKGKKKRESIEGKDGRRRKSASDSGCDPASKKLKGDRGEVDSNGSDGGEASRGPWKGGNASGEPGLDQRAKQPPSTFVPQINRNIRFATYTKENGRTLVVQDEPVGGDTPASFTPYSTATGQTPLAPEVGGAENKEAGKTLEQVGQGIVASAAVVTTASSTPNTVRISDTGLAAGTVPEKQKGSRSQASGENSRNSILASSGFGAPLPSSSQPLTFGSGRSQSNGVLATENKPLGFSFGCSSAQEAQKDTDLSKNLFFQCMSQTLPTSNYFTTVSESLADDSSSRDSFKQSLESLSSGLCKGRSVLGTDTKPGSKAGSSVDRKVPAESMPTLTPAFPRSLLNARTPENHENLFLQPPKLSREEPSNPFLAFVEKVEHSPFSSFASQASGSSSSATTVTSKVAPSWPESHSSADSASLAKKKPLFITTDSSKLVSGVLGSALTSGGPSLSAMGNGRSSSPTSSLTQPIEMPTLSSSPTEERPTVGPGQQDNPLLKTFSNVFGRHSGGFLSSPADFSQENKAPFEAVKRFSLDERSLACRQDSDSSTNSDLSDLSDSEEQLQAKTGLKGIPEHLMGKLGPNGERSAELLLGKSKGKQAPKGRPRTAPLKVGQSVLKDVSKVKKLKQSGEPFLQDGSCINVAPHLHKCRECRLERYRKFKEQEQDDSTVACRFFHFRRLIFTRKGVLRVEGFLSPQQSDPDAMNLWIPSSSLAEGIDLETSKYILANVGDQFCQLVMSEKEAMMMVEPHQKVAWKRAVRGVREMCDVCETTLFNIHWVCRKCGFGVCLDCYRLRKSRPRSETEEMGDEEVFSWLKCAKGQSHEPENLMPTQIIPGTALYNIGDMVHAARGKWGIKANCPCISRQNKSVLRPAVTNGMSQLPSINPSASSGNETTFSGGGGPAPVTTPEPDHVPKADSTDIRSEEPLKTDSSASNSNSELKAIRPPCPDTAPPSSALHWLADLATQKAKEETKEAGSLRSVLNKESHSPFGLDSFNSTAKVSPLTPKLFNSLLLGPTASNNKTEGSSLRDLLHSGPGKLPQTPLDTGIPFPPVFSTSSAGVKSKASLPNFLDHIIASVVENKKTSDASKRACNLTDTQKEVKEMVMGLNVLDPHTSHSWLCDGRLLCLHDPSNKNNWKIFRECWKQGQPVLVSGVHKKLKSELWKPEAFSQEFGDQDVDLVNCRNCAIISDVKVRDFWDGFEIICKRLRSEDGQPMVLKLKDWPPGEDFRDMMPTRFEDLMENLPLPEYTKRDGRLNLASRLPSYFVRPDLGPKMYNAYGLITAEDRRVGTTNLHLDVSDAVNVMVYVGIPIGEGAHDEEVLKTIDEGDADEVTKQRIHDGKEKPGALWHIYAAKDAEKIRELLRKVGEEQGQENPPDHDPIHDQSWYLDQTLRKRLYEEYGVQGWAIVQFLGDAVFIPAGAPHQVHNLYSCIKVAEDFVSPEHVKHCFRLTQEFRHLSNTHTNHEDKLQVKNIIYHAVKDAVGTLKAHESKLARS
inactive: [1] 0.024 | [2] -0.041 | [3] -0.032 | [4] 0.037 | Nexturastat A -0.045 | vemurafenib 0.049 | [5] 0.031 | [6] 0.041 | givinostat -0.001 | barasertib 0.082

IL27RA (UniProt Q6UWB1)
inactive: [1] -0.048 | [2] -0.048 | [3] -0.006 | [4] -0.018 | Nexturastat A 0.027 | vemurafenib -0.025 | [5] -0.091 | [6] -0.008 | givinostat 0.006 | barasertib 0.011

IRAK4 (UniProt Q9NWZ3)
Sequence of UniProt Q9NWZ3 (Q9NWZ3 whole entry, looked up): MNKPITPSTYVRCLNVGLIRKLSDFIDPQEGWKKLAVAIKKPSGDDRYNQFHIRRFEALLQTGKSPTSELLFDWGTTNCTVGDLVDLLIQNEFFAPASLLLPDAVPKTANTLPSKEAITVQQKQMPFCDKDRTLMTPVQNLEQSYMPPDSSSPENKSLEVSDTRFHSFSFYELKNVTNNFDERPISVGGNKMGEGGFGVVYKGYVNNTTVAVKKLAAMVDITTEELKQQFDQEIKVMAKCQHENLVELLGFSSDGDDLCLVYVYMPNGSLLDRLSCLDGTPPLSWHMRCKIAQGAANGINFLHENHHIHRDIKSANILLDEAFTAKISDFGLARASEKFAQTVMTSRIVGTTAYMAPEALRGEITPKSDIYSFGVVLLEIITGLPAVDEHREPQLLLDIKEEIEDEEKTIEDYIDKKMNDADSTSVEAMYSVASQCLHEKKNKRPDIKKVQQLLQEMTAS
inactive: [1] 0.006 | [2] -0.039 | [3] 0 | [4] 0.03 | Nexturastat A 0.009 | vemurafenib 0.041 | [5] 0.068 | [6] -0.003 | givinostat 0.062 | barasertib 0.024

MED16 (UniProt Q9Y2X0)
inactive: [1] -0.025 | [2] -0.044 | [3] -0.046 | [4] 0.036 | Nexturastat A 0.162 | vemurafenib -0.017 | [5] 0.046 | [6] 0.014 | givinostat 0.076 | barasertib -0.03

— the supplement of paper PMC10849652
